This note sets out measurements from PubChem BioAssay (EPA / NIEHS).

Several values for one entry are separate records, joined by “and”; a condition that tells them apart may be missing. Equal values may be shown once. Results filed as inconclusive are left out. Where a structure was tested more than once in an assay, its records may differ in their call. Activity calls are given as the source filed them. How the source made its calls: active means hit-call score of the fitted dose curve at least 0.9, where 1 is the maximum; inconclusive means response in the unintended direction; inactive means score below 0.9.

The nature of the assay: CCTE_Shafer_MEA_dev_bursting_electrodes_number: CCTE's Neural Network Formation Assay for Number of Bursting Electrodes, Shafer Lab (AID 2284043). As for the experimental part:
CCTE_Shafer_MEA_dev assay is conducted using Axion Biosystems 48 well microelectrode array (MEA) plates and Maestro recording system. Each well of the MEA plate contains a grid of 16 microelectrodes embedded in the culture surface. Electrically active cells, such as neurons, can be cultured over the electrodes, and electrical activity in these cells can be recorded extracellularly. The spontaneous firing of neurons is captured from each electrode on a microsecond timescale providing both temporally and spatially precise data. […] The CCTE_Shafer_MEA_dev assay uses primary cultures of rat cortical neurons. Recordings are made on days post-plating 5, 7, 9 and 12. As these cultures mature over time, neural networks develop functional activity and form cohesive networks in which electrical activity can be highly coordinated. CCTE_Shafer_MEA_dev_bursting_electrodes_number is 1 of 19 assay components of the CCTE_Shafer_MEA_dev assay. It measures the number of electrodes in a well with a burst rate of at least 1 burst (temporally-clustered group of action potential firing) every 2 minutes during a recording in a microelectrode array (MEA) using Axion Biosystems Maestro 768 channel amplifier with the AxIS adaptive spike detector. To collapse across multiple recordings made on days post-plating 5, 7, 9 and 12, the trapezoidal area-under-the-curve of the component is calculated.Data from the assay component CCTE_Shafer_MEA_dev_bursting_electrodes_number was analyzed into 1 assay endpoint. This assay endpoint, CCTE_Shafer_MEA_dev_bursting_electrodes_number, was analyzed in the negative analysis fitting direction relative to DMSO as the negative control and baseline of activity. Using a type of functional reporter, gain or loss-of-signal activity can be used to understand electrical activity.
On the day prior to culture, each well was coated thoroughly with 150 uL of 0.05% polyethyleneimine (PEI, Sigma Cat P3143) in 50 mM HEPES (Sigma Cat H7523) at a pH of 8. The plate was incubated at 37C for one hour. PEI was rinsed out with 500 uL of sterile water three times. Plates were stored at 4C until the day of culture. This culture was plated at a seeding density of 1.5 x 10^5 cells/well on a 48-well MEA plate, prepared as described above. Cells were administered via a 25 uL media/laminin ([…]; Sigma Cat L2020-1MG) drop directly onto the microelectrode array, as adding the cells with the laminin results in better attachment than pre-coating with laminin. After 2 hours, an additional 475 uL of cortical media was added and the cells returned to the incubator. Exposure starts at day 0 of plating and is continued over twelve days of network development until the experiment is terminated. Cells are fed with fresh medium on DIV 5 and 9, following the recordings on those days. The entire volume of media in the well is exchanged and any vehicle or compound treatment is renewed. Complete details are found in OP-NHEERL/ISTD/SBB/TJS/2015-03-r0 (available on request, email shafer.tim@epa.gov). Measurement of the electrical activity is non-invasive, and recordings can be made from the same plate over multiple different days of the culture. In cortical neurons, this allows for the measurement of extracellular action potentials over the period during which networks form in the MEA plate.
`O=C(O)C(F)(F)C(F)(F)C(F)(F)C(F)(F)C(F)(F)C(F)(F)C(F)(F)F`: the compound was called inactive.
With `CC(C)N(C(=O)COc1nnc(C(F)(F)F)s1)c1ccc(F)cc1`, the result was inactive and the AC50 is 24.5 µM (active).
For `CCC(C)(C)C(=O)OC1=C(c2ccc(Cl)cc2Cl)C(=O)OC12CCCCC2`, the compound was called inactive.
For the compound `CC[C@H](C)[C@H]1O[C@]2(C=C[C@@H]1C)C[C@@H]1C[C@@H](C/C=C(\C)[C@@H](O[C@H]3C[C@H](OC)[C@@H](O[C@H]4C[C@H](OC)[C@@H](O)[C@H](C)O4)[C@H](C)O3)[C@@H](C)/C=C/C=C3\CO[C@@H]4[C@H](O)C(C)=C[C@@H](C(=O)O1)[C@]34O)O2` (tested in a mixture with another compound), the AC50 is 3.82 nM (active) and 1.05 nM (active).
As for `O=S(=O)(O)C(F)(F)C(F)(F)C(F)(F)C(F)(F)C(F)(F)C(F)(F)C(F)(F)C(F)(F)F`, the AC50 is 43.1 µM (active) and the outcome was inactive.
As for `CC1(c2ccc(Oc3ccccc3)cc2)OC(=O)N(Nc2ccccc2)C1=O` (stereo not drawn), the AC50 is 4.99 µM (active).
Consider `COP(=O)(OC)OC=C(Cl)Cl`, for which the AC50 is 0.659 µM (active) and the result was inactive.
For `ClC1C(Cl)C(Cl)C(Cl)C(Cl)C1Cl` (stereo not drawn), the outcome was inactive.
For `CNC(=O)CSP(=S)(OC)OC`, the AC50 was 66.4 µM (active) and 21.9 µM (active).
Same read-out and setting: the figure for `COP(=S)(OC)Oc1ccc([N+](=O)[O-])cc1` is 15 µM (active); for `CC1(C)C(C=C(Cl)Cl)C1C(=O)OC(C#N)c1ccc(F)c(Oc2ccccc2)c1` (stereo not drawn) it is 2.28 µM (active) and 25.9 µM (active) and 9.56 µM (active).
As for `O=[N+]([O-])/N=C1\NCCN1Cc1ccc(Cl)nc1`, the call was inactive.
In the case of `O=C(O)COc1ccc(Cl)cc1Cl`, the AC50 was 30.9 µM (active).
The same measure, in the same setting: the value for `Oc1cc(Cl)ccc1Oc1ccc(Cl)cc1Cl` was 9.29 µM (active); that for `O=S1OCC2C(CO1)C1(Cl)C(Cl)=C(Cl)C2(Cl)C1(Cl)Cl` (stereo not drawn) was 8.62 µM (active).
